Activity calls are given as the source filed them. The calls were made as follows: active = hit-call score of the fitted dose curve at least 0.9, where 1 is the maximum; inactive = score below 0.9.

The experiment in a line: ATG_ERE_CIS: Attagene CIS-FACTORIAL HepG2 Assay for Estrogen Response Element (ERE) (AID 2282940). The note with it: HepG2 ERE cis-reporter, Attagene RNA transcript; actives raise or lower the signal. The procedure: ATG_CIS is a cell-based, multiplexed-readout assay that uses HepG2, a human liver cell line, with measurements taken at 24 hours after chemical dosing in a 24-well plate.ATG_ERE_CIS is one of 52 assay component(s) measured or calculated from the ATG_CIS assay. It is designed to make measurements of mRNA induction, a form of inducible reporter, as detected with fluorescence intensity signals by Reverse transcription polymerase chain reaction (RT-PCR) and Capillary electrophoresis technology.Data from the assay component ATG_ERE_CIS was analyzed into 1 assay endpoint. This assay endpoint, ATG_ERE_CIS, was analyzed with bidirectional fitting relative to DMSO as the negative control and baseline of activity. Using a type of inducible reporter, measures of mRNA for gain or loss-of-signal activity can be used to understand the reporter gene at the transcription factor-level as they relate to the gene ESR1. Furthermore, this assay endpoint can be referred to as a primary readout, because this assay has produced multiple assay endpoints where this one serves a reporter gene function. To generalize the intended target to other relatable targets, this assay endpoint is annotated to the nuclear receptor intended target family, where the subfamily is steroidal.
Human liver HepG2 cells are transiently transfected with multiple reporter transcription units (MRTUs) in 6-well plates using FuGene 6 reagent (Roche; 3 ml FuGene/1 mg DNA). The MRTU constructs are regulated by a cis-regulating element (promoter). […] A major difference between the CIS and TRANS system is that in CIS activities of endogenous TFs are measured, whereas the TRANS assay evaluates changes in activities of exogenous, chimeric NR-Gal4 proteins. […] At the end of 24 hour incubation, total RNA was isolated using TriZol reagent (Invitrogen). The isolated RNA is then reverse-transcribed using oligo(dT) primer and Mo-MLV reverse transcriptase (Invitrogen) with DNAse I (Ambion) treatment for 30 min. The one-tenth of the produced cDNA was amplified by PCR using Taq DNA polymerase (Invitrogen) and two reporter sequence-specific primers. The PCR products were fluorescently labeled by primer extension with 6-arboxyfluorescein (6-FAM) 5'-labeled reporter sequence-specific primer (2 min at 95 C, 20 s at 68 C and 10 min at 72 C) and these products were digested with 5U of HpaI (New England Biolabs) for 2h at 37 C. The fragments were purified using Qiaquick PCR columns (Qiagen), analyzed on an ABI 3130xL genetic analyzer (Applied Biosystems) with peak positions identified by using a set of X-rhodamine (ROX)-labeled MapMarker1000 molecular weight standards (BioVentures). The raw capillary electrophoresis data was processed using Attagraph software (Attagene).
As to `CCCCCCCCCCCCC[N+](C)(C)Cc1ccccc1`, the result was inactive. Same read-out and setting: the result for `CCC/C=C/CO` reads “inactive”. On to `CC(C)Nc1ccc(NC(C)C)c2c1C(=O)c1ccccc1C2=O`, for which the compound was called inactive. For `O=C(c1ccccc1)c1ccc(O)cc1O`, the AC50 is 1.72 µM (active). For `OCCC(O)CO` (stereo not given), the result was inactive. With `O=C(O)C(F)(F)C(F)(F)C(F)(F)C(F)(F)C(F)(F)C(F)(F)C(F)F`, the AC50 is 64 µM (active). Regarding `CNS(=O)(=O)C(F)(F)C(F)(F)C(F)(F)C(F)(F)C(F)(F)C(F)(F)C(F)(F)C(F)(F)F`, the compound was called inactive. For `CCCCCCCCCc1ccc(OCCO)cc1`, the call was inactive. With `CCCCCCCCn1sc(Cl)c(Cl)c1=O`, the AC50 was 11.1 µM (active). Turning to `CCCCOC(=O)C(C)O` (stereo not given), the outcome was inactive. For the compound `CCN(CC)c1ccc2c(c1)Oc1cc(N(CC)CC)ccc1C21OC(=O)c2ccccc21`, the compound was called inactive. Consider `O=C(F)C1(F)C(F)(F)C(F)(F)C(F)(F)C(F)(F)C1(F)F`, for which the outcome was inactive. Same read-out and setting: to `O=C1c2ccccc2C(=O)c2c(Cl)cccc21` belongs “inactive”. For `CC(C)=CCCC(C)O` (stereo not given), the call was inactive. Regarding `CCCCC(CC)COC(=O)c1ccc(N(C)C)cc1` (stereo not given), the AC50 is 9.36 µM (active). Regarding `Cc1cnccn1`, the result was inactive. For the compound `CCOC(=O)C1CC(=O)C(=C(O)C2CC2)C(=O)C1` (stereo not given), the call was inactive.

As to `O=C(O)CCC(F)(F)C(F)(F)C(F)(F)F`, the result was inactive. As for `NCC(F)(F)C(F)(F)C(F)(F)C(F)(F)C(F)(F)C(F)(F)C(F)(F)C(F)(F)F`, the result was inactive. Regarding `CSc1ccc(Cl)cc1`, the outcome was inactive. With `C#CC(O)CCC` (stereo not given), the compound was classed as inactive.

For `Oc1ccc2c(c1)CCC2`, the AC50 was 55.2 µM (active).

For `OCCCCl`, the call was inactive. Regarding `CCCCOC(=O)[C@H](C)O`, the compound was classed as inactive. On to `CC(C)(C)c1cc(CCC(=O)NCCCCCCNC(=O)CCc2cc(C(C)(C)C)c(O)c(C(C)(C)C)c2)cc(C(C)(C)C)c1O`, for which the call was inactive. `CCOCN(C(=O)CS(=O)(=O)O)c1c(C)cccc1CC`: the compound was called inactive.

In the case of `CC(C)(C)c1cc(CCC(=O)OCC(COC(=O)CCc2cc(C(C)(C)C)c(O)c(C(C)(C)C)c2)(COC(=O)CCc2cc(C(C)(C)C)c(O)c(C(C)(C)C)c2)COC(=O)CCc2cc(C(C)(C)C)c(O)c(C(C)(C)C)c2)cc(C(C)(C)C)c1O`, the AC50 is 7.29 µM (active). For `C=CC(=O)OCCC(F)(F)C(F)(F)C(F)(F)C(F)(F)F`, the compound was called inactive. With `Nc1c(Br)cc([N+](=O)[O-])cc1Br`, the compound was classed as inactive. `CCOC(C=C(C)CCC=C(C)C)OCC`: the outcome was inactive.

In the case of `O=S(=O)(O)c1ccc(Cl)cc1`, the compound was called inactive. `O=C(Cl)C(F)(F)C(F)(F)C(F)(F)C(F)(F)C(F)(F)C(F)(F)C(F)(F)F`: the AC50 was 47.5 µM (active). `Cc1ccc(O)c(-n2nc3ccccc3n2)c1`: the AC50 is 10.4 µM (active). `CC(C)(C)c1cc(Cc2cc(C(C)(C)C)c(O)c(C(C)(C)C)c2)cc(C(C)(C)C)c1O`: the outcome was inactive.

Take `CCOC(OCC)OCC`: the compound was classed as inactive. As for `OCC(F)(F)C(F)(F)C(F)(F)C(F)(F)C(F)(F)C(F)(F)C(F)(F)C(F)(F)CO`, the AC50 is 0.163 µM (active).

In the case of `N#Cc1ccccc1O`, the result was inactive. Take `O=C(O)C(F)(F)C(F)(F)C(F)(F)OC(F)(F)F`: the result was inactive. The same measure, in the same setting: the result for `CC1=CCC(=O)O1` reads “inactive”; that for `C=CC(=O)OCC(F)(F)C(F)(F)C(F)(F)COC(=O)C=C`, “inactive”.

Source of the values: PubChem BioAssay (EPA / NIEHS).
